Screening data from PubChem BioAssay.
Sampled rows, rich in hits. Any-hit rate of the full collection: about 2.3%.
Tau fil binding = binds recombinant human tau filaments | AID 596 | recombinant tau filaments, thioflavin S fluorescence, 15 h; filaments grown with octadecylsulfate alongside compound | Potency, µM (top dose mostly 57.1 µM), for inactives: top-dose activity change, negative = inhibition | actives 2% (n = 71,000);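 note: potency is the fitted concentration of half-maximal effect; % is set by controls: 0 for no effect and ±100 for the full control effect; actives lower thioflavin S fluorescence by blocking filaments or displacing dye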
Target sequence (P10636 whole entry, looked up): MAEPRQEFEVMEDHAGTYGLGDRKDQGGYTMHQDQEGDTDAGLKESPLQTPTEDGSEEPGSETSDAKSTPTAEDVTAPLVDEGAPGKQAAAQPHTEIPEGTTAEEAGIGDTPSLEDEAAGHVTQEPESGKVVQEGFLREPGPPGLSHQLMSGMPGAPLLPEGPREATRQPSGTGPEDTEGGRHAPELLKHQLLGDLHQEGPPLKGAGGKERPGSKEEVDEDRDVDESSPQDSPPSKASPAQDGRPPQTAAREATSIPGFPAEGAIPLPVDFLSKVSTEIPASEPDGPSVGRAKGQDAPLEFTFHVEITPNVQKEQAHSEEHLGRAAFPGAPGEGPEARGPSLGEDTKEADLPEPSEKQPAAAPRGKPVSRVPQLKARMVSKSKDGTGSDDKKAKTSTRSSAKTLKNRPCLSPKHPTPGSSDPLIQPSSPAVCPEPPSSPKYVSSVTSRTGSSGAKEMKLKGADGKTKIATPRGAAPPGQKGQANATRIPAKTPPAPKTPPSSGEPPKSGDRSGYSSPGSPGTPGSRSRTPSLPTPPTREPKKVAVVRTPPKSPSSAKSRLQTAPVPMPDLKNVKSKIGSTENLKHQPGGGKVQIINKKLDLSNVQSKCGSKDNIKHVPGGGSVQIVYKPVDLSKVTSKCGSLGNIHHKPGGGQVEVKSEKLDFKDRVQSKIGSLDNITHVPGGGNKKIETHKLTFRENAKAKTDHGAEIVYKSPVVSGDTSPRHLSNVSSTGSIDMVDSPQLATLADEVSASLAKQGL
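Quantitative HTS: thioflavine S signal from ODS-induced tau filaments, excited at 450 nm, emission 510 nm. Conditions: 1 uM tau, 30 uM ODS, 15 h at 37 C, pH 7.4.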
Hsp90 Hop PPI = changes Hsp90-Hop TPR2A binding signal, up or down | AlphaScreen TPR2A-His6 binding biotin-Hsp90 C-terminal peptide | Potency, µM (doses to about 57 µM), for the others: at the top dose activity change, negative = inhibition | actives 0.44% (n = 71,000); active = well fitted curve in either direction with a large enough effect; inconclusive = small, poorly fitted or top-dose-only effect, or another doubt; note: potency is the fitted concentration of half-maximal effect; % is set by controls: 0 for no effect and ±100 for the full control effect
YjeE inh = displaces an ADP probe from E. coli YjeE (TsaE). P0AF67. Potency, µM. actives 0.05% (n = 71,000). purified YjeE enzyme, qHTS inhibition assay
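Fluorescence polarization of a BODIPY Texas Red–ADP probe (2 uM) bound to purified YjeE (10 uM) was read after 15 min room-temperature incubation with compounds. Loss of polarization marks inhibitors; ADP serves as titrated control.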
BRCT inh green = blocks human BRCA1 BRCT binding to phosphopeptide, green readout. P38398. BRCA1 BRCT-phosphopeptide binding, green fluorescence polarization. Potency, µM (series often up to 76.9 µM), inactives show at the top dose activity change, negative = inhibition, actives largely listed as inhibitors. actives 0.05% (n = 75,000). AID 875;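 note: potency is the fitted concentration of half-maximal effect; plate controls were peptide without protein for full effect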
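Fluorescence polarization: His-tagged BRCT (~35 kDa BRCA1 C-terminus, 250 nM) bound to 100 nM fluorescein-labeled phosphorylated 10-aa BACH1 peptide, pH 7.3 phosphate buffer with DTT and Tween 20. Compounds incubated 12 min at room temperature; inhibition read as lowered polarization.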
BRCT inh red = BRCT-phosphoprotein interaction inhibition (red fluorophore); P38398; BRCT-phosphopeptide binding, red fluorescence polarization; Potency, µM (series often up to 76.9 µM), inactives show top-dose activity change, negative = inhibition, most hits filed as inhibitors; actives 0.03% (n = 75,000); note: % is set by controls: 0 for no effect and ±100 for the full control effect
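Rhodamine-labelled pBACH1 10-mer (100 nM) bound to BRCT domain (100 nM) at pH 7.3; compounds incubated 12 min room temperature, polarization read. Free peptide defines full inhibition; unlabelled decapeptide titrated as control.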
Pol III holo inh = DNA polymerase III holoenzyme inhibition; reconstituted DNA polymerase III holoenzyme replication, biochemical; Potency, µM (top dose mostly 57.1 µM), for inactives: top-dose activity change, negative = inhibition; actives 0.25% (n = 71,000); AID 603; note: potency is the fitted concentration of half-maximal effect; % is set by controls: 0 for no effect and ±100 for the full control effect
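Reconstituted *E. coli* holoenzyme (0.35 nM Pol III, 1 nM beta, 154 nM SSB, 2 nM primase) was preincubated with compound for 15 min at RT. Synthesis on 1.4 nM ssM13Gori ran 35 min, then was stopped with PicoGreen/EDTA and read as dsDNA fluorescence.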
Numbers without * were called inactive; i = inactive; ? = inconclusive; . = no result given; ! = repeats disagree; [ ] = another dose, or the depositor's remark. Unless noted, calls come from the whole dose curve; as a rule, active = well fitted curve in the direction sought with a large enough effect; inconclusive = small, poorly fitted or top-dose-only effect, or another doubt; inactive = no such curve, though single readings can be large; an effect the other way counts as inactive or inconclusive.

SMILES | Tau fil binding | Hsp90 Hop PPI | YjeE inh | BRCT inh green | BRCT inh red | Pol III holo inh
CN1CCN(c2ccc(NC(=O)COc3ccccc3Cl)cc2)CC1 | 15.8µM* | -7.1% | i | -0.1% | 0.5% | 5.3%
COc1cccc(OC)c1C(=O)NC1C(=O)N2C1SC(C)(C)C2C(=O)O (centres undefined) | . | . | . | 6.6%[3.08 µM] | 12.7% | .
Cc1cc(C)cc(OCC(=O)Nc2ccc(N3CCCC3)cc2)c1 | . | . | . | -0.5% | -1.9% | .
CN(C)c1ccc(NC(=O)CCCc2ccccc2)cc1 | 20µM* | -13.1% | i | -1.2% | 0.3% | -2.5%
CCOC(=O)C1CCCN(C(=O)c2cnn3c(C(F)(F)F)cc(-c4ccccc4)nc23)C1 (centres undefined) | 12.6µM* | ? | i | 1.5% | -2.0% | -4.6%
CCCCC#Cc1nc(N)c2ncn([C@@H]3O[C@@H](C(=O)NCC)[C@H](O)[C@@H]3O)c2n1 | -3.0% | -9.4% | i | -3.3% | -2.8% | 0.9%
CCC1(CC)NC(=O)N(CC(=O)Nc2sc3c(c2C(N)=O)CCC3)C1=O | 32.3% | -10.1% | i | -0.8% | -5.6% | 20µM*
Cc1ccc(C(=O)c2cc3c(cc2N)OCCO3)cc1 | 12.6µM* | ? | i | -0.7% | -1.7% | -7.1%
C[C@@H]1C[C@H](C)CN(S(=O)(=O)c2cc(Cl)c(Oc3ccc([N+](=O)[O-])cc3Cl)c(Cl)c2)C1 | -25.4%[11.4 µM] | -4.7%[11 µM] | i | -0.9%[15.4 µM] | 0.0%[15.4 µM] | -11.4%[11.4 µM]
CN(C)c1ccc(N/C=C/C(=O)c2ccccc2)cc1 | 15.8µM* | ? | i | 5.8% | -1.1% | -3.5%
COc1ccc(-c2cc(C(=O)N/N=C/c3ccc(OC)c(OC)c3)[nH]n2)cc1 | . | . | . | 0.8% | 1.9% | .
Cc1cc(C)n(-c2ncc(-c3ccccc3)nn2)n1 | 25.1µM* | ? | i | -0.6% | 1.7% | -6.0%
Nc1ccc(C(=O)c2ccc3c(c2)OCCO3)cc1N | 32.9% | -9.2% | i | -0.4% | -0.6% | 3.8%
CCCn1c(C)nc2c(N3CCC(N4CCN(C)CC4)CC3)nc(C)nc21 | -10.4% | -0.3% | i | -1.1% | 1.2% | -0.8%
COCCn1cnc2c(c1=O)c1nc3ccccc3nc1n2/N=C/c1cccc(OC)c1OC | -4.3% | 0.4% | i | -2.3% | 0.0% | 6.0%
CN(C)c1ccc(NC(=O)c2ccc(COc3cccc(Cl)c3)o2)cc1 | 7.94µM* | ? | i | 1.4% | -2.6% | 4.7%
CCC(C)CCCCC(=O)NC(CCN)C(=O)NC(C(=O)NC(CCN)C(=O)NC1CCNC(=O)C(C(C)O)NC(=O)C(CCN)NC(=O)C(CCN)NC(=O)C(CC(C)C)NC(=O)C(Cc2ccccc2)NC(=O)C(CCN)NC1=O)C(C)O (centres undefined) | . | . | . | 0.1%[3.08 µM] | -3.4% | .
CN(C)c1nc(-c2ccoc2)nc2ccccc12 | 15.8µM* | -11.4% | i | -3.6% | -3.5% | -3.3%
O=C(Oc1c(CN2CCOCC2)cc(Cl)c2cccnc12)c1ccc(F)cc1 | -1.4% | 12.6µM* | i | 1.2% | 0.3% | -3.7%
CCCCCCCC/C=C\CCCCCCCC(=O)O | 31.6µM* | 2.5% | i | -0.7% | -10.7% | -2.9%
OC[C@@H]1O[C@@H](n2cnc3c(Nc4ccccc4)ncnc32)[C@@H](O)[C@H]1O | 5.2% | -9.6% | i | -2.1% | 2.1% | -1.6%
Cc1nnc(SCC2=C(C(=O)O)N3C(=O)C(NC(=O)Cn4cnnn4)[C@@H]3SC2)s1 (some centres undefined) | . | . | . | -1.7%[3.08 µM] | 0.1% | .
O=c1cc(N2CCOCC2)oc2c(-c3ccccc3)cccc12 | ? | -5.6% | i | 2.5% | 0.3% | -6.6%
Nc1nnc(-c2ccccc2)c(-c2ccccc2)n1 | 2.3% | -5.8% | i | -0.3% | 0.8% | -2.9%
COc1ccc(Cc2nnc3n2N=C(c2cc4ccccc4o2)CS3)cc1OC | 31.6µM* | -2.9% | i | 2.2% | 0.6% | -1.6%
SMILES | Tau fil binding | Hsp90 Hop PPI | YjeE inh | BRCT inh green | BRCT inh red | Pol III holo inh
CC(C)COC(=O)c1cc(-c2ccc(/C=N/n3cnnc3)o2)ccc1Cl | 25.1µM* | -5.2% | i | -1.6% | 0.6% | -5.7%
COc1cccc(Cn2c(=O)c(-c3ccccc3)nc3cnc(N(C)C)nc32)c1 | 2.3% | 10µM* | i | 5.4% | -1.2% | -10.5%
COc1cc(N)c(Cl)cc1C(=O)N[C@H]1CCN(CCCOc2ccc(F)cc2)C[C@@H]1OC | ? | -1.5% | i | -6.2% | -0.1% | -5.9%
CC(C)CN1CC2(CCN(S(=O)(=O)c3ccccc3)CC2)C1 | 4.4% | -4.8% | i | -4.1% | -1.3% | -4.3%
COC(=O)c1ccc(C(NC(=O)OCc2ccccc2)/C(F)=C/[C@@H](C)C(=O)NCc2cccnc2)cc1 (some centres undefined) | 19.9% | -5.7% | i | -0.1% | -0.1% | -6.8%
COc1cc(CNC(=O)CCCC/C=C\C(C)C)ccc1O | ? | ? | i | 0.0% | 0.7% | 0.4%
COc1ccc2nc(NC(=O)c3cnccn3)sc2c1 | 5.01µM* | -25.1% | i | 1.4% | -0.2% | 1.5%
CCOC(=O)SC1=N/C(=C\c2ccc(N(C)C)cc2)C(=O)S1 | 3.16µM* | -18.0% | i | 39.6% | 2.7% | -3.9%
COc1ccc(C(=O)N2CCC[C@@]3(CCN(c4ncccn4)C3)C2)cc1 | -19.9% | -0.6% | i | -2.1% | 0.3% | 4.4%
FC(F)(F)c1ccccc1-c1cc(NCc2cccnc2)ncn1 | -2.7% | -8.1% | i | -1.7% | 0.5% | -3.5%
NC(=S)NCCC[C@@H](N)C(=O)O | -1.0% | -6.3% | i | -2.7% | -3.1% | 3.2%
CCNc1sc(C(=O)c2cccs2)c(N)c1-c1nc2ccccc2s1 | 12.6µM* | ? | i | 2.1% | 1.4% | 2.2%
Cc1cc(C)c(C#N)c(SCC(=O)CC(=O)OC(C)C)n1 | 12.7% | 3.2% | i | -2.8% | -0.2% | -7.0%
COC(=O)[C@@]1(Cc2ccc(F)cc2)[C@@H]2C(=CC(=O)[C@H]2CC(=O)C(=O)N(C)C)CN1C(=O)c1ccccc1 | -9.4% | -4.7% | i | -0.6% | -0.6% | -5.9%
CCCCC/C=C\C/C=C\CCCCCCCC(=O)O | ? | 2.1% | i | -4.1% | -0.3% | -11.3%
CN(C)c1ncc2nc(-c3ccccc3)c(=O)n(C)c2n1 | 304.4% | 12.6µM* | i | 0.4% | 0.0% | -6.8%
COc1cccc(C(=O)Nc2ccc(C)cc2)c1 | -1.9% | 3.2% | i | -2.4% | -0.3% | -2.0%
Cc1ccnc(NC(=O)CN(C)S(=O)(=O)c2cccc3nsnc23)c1 | -0.7% | 5.0% | i | -0.2% | -3.3% | -1.3%
